Experimental data: publication PMC5540273 (PLoS ONE, 2017)

Key:
Settings in all cases: concentration: 1 μM, replicates: in singlicate; n = 1
[1] = tested on: PLK2
[2] = tested on: PLK3
[3] = tested on: PLK4
[4] = tested on: PRKCD
[5] = tested on: PRKCE
[6] = tested on: PRKCH
[7] = tested on: PRKCI
[8] = tested on: PRKCQ
[9] = tested on: PRKD1
[10] = tested on: PRKD2
[11] = tested on: PRKD3
[12] = tested on: PRKG1
[13] = tested on: PRKG2
[14] = tested on: T1, PRKR
T1 construct: gene EIF2AK2

[15] = tested on: PRKX
[16] = tested on: PRP4
[17] = tested on: T2, PYK2
T2 construct: gene PTK2B

[18] = tested on: QSK
[19] = tested on: RAF1
[20] = tested on: RET
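Also: KINOMEscan kinase panel screen.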

With `O=C(Nc1cccc(-c2nn3ccccc3c2-c2ccnc(Nc3cccc(C(F)(F)F)c3)n2)c1)c1c(F)cccc1F` [GSK292658] the “%Inh” value [1] was 0%, the “%Inh” value [2] was 0% and the “%Inh” value [3] was 3%. For the same molecule, the “%Inh” value [4] was 0%, the “%Inh” value [5] was 0% and the “%Inh” value [6] was 17%. For the same molecule, the “%Inh” value [7] was 9%, the “%Inh” value [8] was 20% and the “%Inh” value [9] was 0%. For the same molecule, the “%Inh” value [10] was 0%, the “%Inh” value [11] was 29% and the “%Inh” value [12] was 3%. The “%Inh” value [13] was 0%, the “%Inh” value [14] was 0% and the “%Inh” value [15] was 8%. For the same molecule, the “%Inh” value [16] was 5%, the “%Inh” value [17] was 0% and the “%Inh” value [18] was 2%. For the same molecule, the “%Inh” value [19] was 72% and the “%Inh” value [20] was 73%.
For `COc1cc(Nc2nccc(-c3c(-c4cccc(NC(=O)c5c(F)cccc5F)c4)nn4ccccc34)n2)cc(OC)c1OC` [GSK323521], the “%Inh” value [1] was 0%, the “%Inh” value [2] was 0% and the “%Inh” value [3] was 6%. The “%Inh” value [4] was 31%, the “%Inh” value [5] was 17% and the “%Inh” value [6] was 22%. The “%Inh” value [7] was 27%, the “%Inh” value [8] was 15% and the “%Inh” value [9] was 8%. The “%Inh” value [10] was 7%, the “%Inh” value [11] was 42% and the “%Inh” value [12] was 31%. For the same molecule, the “%Inh” value [13] was 0%, the “%Inh” value [14] was 15% and the “%Inh” value [15] was 22%. For the same molecule, the “%Inh” value [16] was 1%, the “%Inh” value [17] was 2% and the “%Inh” value [18] was 3%. The “%Inh” value [19] was 16% and the “%Inh” value [20] was 29%.
`COc1cccc(-c2ccc3c(NC(=O)C4CC4)n[nH]c3n2)c1` [SB-710903] was tested, and the “%Inh” value [1] was 0%, the “%Inh” value [2] was 0% and the “%Inh” value [3] was 6%. The “%Inh” value [4] was 0%, the “%Inh” value [5] was 23% and the “%Inh” value [6] was 10%. For the same molecule, the “%Inh” value [7] was 11%, the “%Inh” value [8] was 0% and the “%Inh” value [9] was 0%. For the same molecule, the “%Inh” value [10] was 0%, the “%Inh” value [11] was 0% and the “%Inh” value [12] was 0%. The “%Inh” value [13] was 0%, the “%Inh” value [14] was 0% and the “%Inh” value [15] was 0%. The “%Inh” value [16] was 70%, the “%Inh” value [17] was 6% and the “%Inh” value [18] was 0%. For the same molecule, the “%Inh” value [19] was 12% and the “%Inh” value [20] was 6%.
For `CN1CCN(Cc2cccc(-c3ccc4c(Nc5ccc(Oc6ccccc6)cc5)ccnc4c3)c2)CC1` [GW578342], the “%Inh” value [1] was 0%, the “%Inh” value [2] was 1% and the “%Inh” value [3] was 0%. The “%Inh” value [4] was 15%, the “%Inh” value [5] was 6% and the “%Inh” value [6] was 2%. The “%Inh” value [7] was 19%, the “%Inh” value [8] was 3% and the “%Inh” value [9] was 0%. For the same molecule, the “%Inh” value [10] was 18%, the “%Inh” value [11] was 0% and the “%Inh” value [12] was 0%. For the same molecule, the “%Inh” value [13] was 0%, the “%Inh” value [14] was 0% and the “%Inh” value [15] was 6%. For the same molecule, the “%Inh” value [16] was 27%, the “%Inh” value [17] was 0% and the “%Inh” value [18] was 9%. For the same molecule, the “%Inh” value [19] was 0% and the “%Inh” value [20] was 48%.
With `CCn1c(-c2nonc2N)nc2c(C#CC(C)(C)O)nc(OC[C@H](N)c3ccccc3)cc21` [GSK943949] the “%Inh” value [1] was 0%, the “%Inh” value [2] was 0% and the “%Inh” value [3] was 19%. The “%Inh” value [4] was 96.2%, the “%Inh” value [5] was 75% and the “%Inh” value [6] was 97.9%. The “%Inh” value [7] was 20%, the “%Inh” value [8] was 82% and the “%Inh” value [9] was 7%. For the same molecule, the “%Inh” value [10] was 17%, the “%Inh” value [11] was 22% and the “%Inh” value [12] was 60%. For the same molecule, the “%Inh” value [13] was 92.6%, the “%Inh” value [14] was 0% and the “%Inh” value [15] was 92.1%. The “%Inh” value [16] was 10%, the “%Inh” value [17] was 7% and the “%Inh” value [18] was 0%. For the same molecule, the “%Inh” value [19] was 11% and the “%Inh” value [20] was 10%.
For `CC(C)(C)c1ccc2nccc(Nc3cccc(O)c3)c2c1` [GW856795], the “%Inh” value [1] was 0%, the “%Inh” value [2] was 0% and the “%Inh” value [3] was 7%. The “%Inh” value [4] was 0%, the “%Inh” value [5] was 22% and the “%Inh” value [6] was 0%. For the same molecule, the “%Inh” value [7] was 0%, the “%Inh” value [8] was 0% and the “%Inh” value [9] was 9%. The “%Inh” value [10] was 6%, the “%Inh” value [11] was 77% and the “%Inh” value [12] was 1%. For the same molecule, the “%Inh” value [13] was 4%, the “%Inh” value [14] was 0% and the “%Inh” value [15] was 0%. The “%Inh” value [16] was 27%, the “%Inh” value [17] was 0% and the “%Inh” value [18] was 0%. The “%Inh” value [19] was 0% and the “%Inh” value [20] was 94.7%.
With `COCCOCCOc1cc2ncc3c4ccc(C#N)cc4[nH]c3c2cc1OC` the “%Inh” value [1] was 0%, the “%Inh” value [2] was 0% and the “%Inh” value [3] was 13%. For the same molecule, the “%Inh” value [4] was 0%, the “%Inh” value [5] was 11% and the “%Inh” value [6] was 0%. The “%Inh” value [7] was 33%, the “%Inh” value [8] was 35% and the “%Inh” value [9] was 0%. The “%Inh” value [10] was 0%, the “%Inh” value [11] was 0% and the “%Inh” value [12] was 0%. For the same molecule, the “%Inh” value [13] was 17%, the “%Inh” value [14] was 41% and the “%Inh” value [15] was 0%. For the same molecule, the “%Inh” value [16] was 19%, the “%Inh” value [17] was 6% and the “%Inh” value [18] was 67%. The “%Inh” value [19] was 0% and the “%Inh” value [20] was 45%.
In the case of `CC(=O)N1CCN(c2ccc(Nc3nccc(-c4sc(C(C)C)nc4-c4cccc(NS(=O)(=O)c5cccc(Cl)c5)c4)n3)cn2)CC1` [GSK1660437], the “%Inh” value [1] is reported as 5%, the “%Inh” value [2] is reported as 0% and the “%Inh” value [3] is reported as 99.8%. The “%Inh” value [4] was 1%, the “%Inh” value [5] was 0% and the “%Inh” value [6] was 19%. For the same molecule, the “%Inh” value [7] was 13%, the “%Inh” value [8] was 13% and the “%Inh” value [9] was 89%. The “%Inh” value [10] was 95.3%, the “%Inh” value [11] was 100% and the “%Inh” value [12] was 25%. For the same molecule, the “%Inh” value [13] was 0%, the “%Inh” value [14] was 0% and the “%Inh” value [15] was 5%. For the same molecule, the “%Inh” value [16] was 2%, the “%Inh” value [17] was 0% and the “%Inh” value [18] was 10%. For the same molecule, the “%Inh” value [19] was 86% and the “%Inh” value [20] was 54%.
With `O=C(Nc1n[nH]c2nc(-c3ccc(O)cc3)ccc12)C1CC1` [SB-710363] the “%Inh” value [1] was 10%, the “%Inh” value [2] was 0% and the “%Inh” value [3] was 30%. The “%Inh” value [4] was 37%, the “%Inh” value [5] was 45% and the “%Inh” value [6] was 19%. For the same molecule, the “%Inh” value [7] was 0%, the “%Inh” value [8] was 16% and the “%Inh” value [9] was 0%. The “%Inh” value [10] was 0%, the “%Inh” value [11] was 0% and the “%Inh” value [12] was 19%. The “%Inh” value [13] was 10%, the “%Inh” value [14] was 0% and the “%Inh” value [15] was 0%. For the same molecule, the “%Inh” value [16] was 0%, the “%Inh” value [17] was 26% and the “%Inh” value [18] was 17%. For the same molecule, the “%Inh” value [19] was 13% and the “%Inh” value [20] was 0%.
